# Screening data (PubChem)
# RBX1-CUL1 inh – human ROC1-CUL1 E3 ligase inhibition | P62877+Q13616 | in vitro K48 di-Ub FRET, acceptor:donor ratio, 45 min | inhibition, % at 10 µM | hit rate 0.6% among 140,000; in the data active means inhibition above about 25%
# Target sequence (P62877 whole entry, looked up): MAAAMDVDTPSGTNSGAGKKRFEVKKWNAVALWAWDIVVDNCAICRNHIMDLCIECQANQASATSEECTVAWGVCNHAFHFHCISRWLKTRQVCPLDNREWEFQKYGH
# Target sequence (Q13616 whole entry, looked up): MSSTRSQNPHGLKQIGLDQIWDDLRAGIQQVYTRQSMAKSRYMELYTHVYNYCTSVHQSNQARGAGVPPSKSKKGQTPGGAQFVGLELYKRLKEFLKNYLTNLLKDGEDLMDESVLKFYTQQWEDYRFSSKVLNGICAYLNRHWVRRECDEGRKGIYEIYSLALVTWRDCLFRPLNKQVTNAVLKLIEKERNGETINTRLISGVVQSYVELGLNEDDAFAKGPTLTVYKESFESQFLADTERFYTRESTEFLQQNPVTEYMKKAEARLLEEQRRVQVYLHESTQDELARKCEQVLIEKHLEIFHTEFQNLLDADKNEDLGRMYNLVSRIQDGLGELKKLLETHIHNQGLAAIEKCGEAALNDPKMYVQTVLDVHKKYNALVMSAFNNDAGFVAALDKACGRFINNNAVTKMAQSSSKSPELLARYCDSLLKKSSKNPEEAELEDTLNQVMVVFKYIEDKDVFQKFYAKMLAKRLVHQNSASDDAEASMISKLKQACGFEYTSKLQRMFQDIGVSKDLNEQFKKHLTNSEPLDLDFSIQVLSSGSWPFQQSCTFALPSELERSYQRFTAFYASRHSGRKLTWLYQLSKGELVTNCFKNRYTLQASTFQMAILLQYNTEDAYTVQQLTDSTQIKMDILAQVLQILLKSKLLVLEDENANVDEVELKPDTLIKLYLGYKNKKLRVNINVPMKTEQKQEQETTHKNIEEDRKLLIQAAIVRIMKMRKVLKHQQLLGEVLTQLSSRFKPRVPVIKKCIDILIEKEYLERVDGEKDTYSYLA
# An asterisk follows results filed as active. The sample as a whole holds a higher share of hits than the screen did.
SMILES,RBX1-CUL1 inh
COc1ccc(CCn2c(O)cc3nn(-c4nc5ccccc5s4)c(=O)c-3c2C)cc1,79.5*
C=CCNCCOc1ccc(C(C)C)cc1,-0.6
CCN1CCCC1CNC(=O)c1ccc(S(=O)(=O)N2CCOCC2)cc1 (stereo not given),9.1
Cc1cc(=S)nc(-c2ccccc2)[nH]1,0.6
c1ccc2c(c1)c(N1CCOCC1)nn1nnnc21,3.6
CCOc1cc(/C=C2\C(=O)N(c3ccc(C(=O)O)cc3)N=C2C(F)(F)F)cc(Br)c1O,62.4*
CCOC(=O)c1c(NC(=O)CSc2nnc(-c3ccncc3)n2-c2ccc(C)cc2)sc2c1CCCC2,15.3
O=C1C(=NC2CCCCC2)C(Cl)C(=O)N1c1ccccc1Cl (stereo not given),-4.3
CCN(CCO)C(=O)CCC1(Cc2ccc(OC)c3ccccc23)CCC(=O)N1 (stereo not given),1.0
COc1ccc(-c2occ(C(=O)O)c2C(=O)O)cc1,47.0*
Clc1ccc(-c2cnc3ccccc3n2)cc1,0.4
CCOc1cc(/C=C2\C(=O)NN(c3ccccc3)C2=O)cc(Br)c1OCc1c(Cl)cccc1Cl,28.2*
CCN(CC)CN1C(=O)S/C(=C/c2ccc(N(CC)CC)cc2)C1=O,10.1
CNC/C=C/COc1c(C)cc(C)cc1C,10.1
CCN=C1CC=C(Br)C=C(C(=O)/C=C/c2ccc(Cl)cc2)C1=O,17.1
CCCn1c(=O)[nH]c(=O)c2c(-c3ccc4c(c3)OCO4)ccnc21,-2.1
CC(=O)Nc1nnc(SCc2ccccc2Cl)s1,3.4
CCOC(=O)c1nn(-c2ccccc2)c(=O)c2c(N)scc12,-5.0
O=C(NCCC1=CCCCC1)c1ccccc1Cl,1.1
CC(C)(C)c1cc(/C=C2\N=C(SCc3ccccc3Cl)SC2=O)cc(C(C)(C)C)c1O,4.8
COc1ccc(/C=C2\N=C(c3ccccc3)OC2=O)cc1[N+](=O)[O-],0.1
COc1ccc(C(C)(C)C)cc1S(=O)(=O)N1CCc2ccccc21,11.3
O=S(=O)(Nc1ccc(O)c(Sc2ncn[nH]2)c1)c1ccccc1,-0.1
CCOC(=O)C1=C(C)N=c2s/c(=C\c3cc(Br)c(O)c(OC)c3)c(=O)n2C1c1ccc2c(c1)OCO2 (stereo not given),52.9*
O=C1C(Sc2ncn[nH]2)=CC(=NS(=O)(=O)c2ccc(Cl)cc2)c2ccccc21,90.5*
SMILES,RBX1-CUL1 inh
Cc1cc(/C=C2\C(=O)NC(=S)N(C)C2=O)c(C)n1-c1ccc(C(=O)O)cc1,2.5
CC1=NN(c2ccccc2)C(=O)/C1=C/c1ccc(OCCCOc2ccccc2)cc1,-9.9
COc1ccc(C(=O)OCC(=O)c2ccc(OC(=O)c3ccccc3)cc2)cc1,6.0
O=C(Nc1nnc(COc2ccc(C3CCCCC3)cc2)s1)c1ccccc1F,4.5
CCOC(=O)C1=C(C)N=c2s/c(=C/c3cc(I)c(OC)c(OC)c3)c(=O)n2C1c1ccc(N(C)C)cc1 (stereo not given),8.2
Nc1ccc(/C=C/c2ccc(Nc3nc(Nc4ccccc4)nc(N4CCOCC4)n3)cc2S(=O)(=O)O)c(S(=O)(=O)O)c1,37.2*
CCc1c(C)[nH]n(-c2nc3ccccc3s2)c1=O,6.5
CC(=O)Oc1ccc(-n2c(C)cc(/C=C3\C(=O)N(c4ccccc4)N=C3C)c2C)cc1,3.7
Cc1ccc(NS(=O)(=O)c2cccc(S(=O)(=O)c3ccc(Cl)cc3)c2)cc1C,-6.0
Cc1[nH][nH]c(=O)c1C(c1c(C)[nH][nH]c1=O)c1cn(Cc2cccc3ccccc23)c2ccccc12,39.2*
CCOC(=O)c1nn(-c2ccccc2C(=O)O)c(=O)c2c(N)sc(Br)c12,33.2*
CC(C)(C)n1cnc2cc(N=Cc3ccc(Cl)cc3)ccc21,-6.6
O=C1C2C3c4ccccc4C([N+](=O)[O-])(c4ccccc43)C2C(=O)N1c1ccccn1 (stereo not given),1.3
CCOc1cc(C(c2c(C)[nH][nH]c2=O)c2c(C)[nH][nH]c2=O)cc(I)c1O,-2.0
N/C(=N/O)c1ccccc1Sc1ccccc1,-9.1
CCCCCCCCCCOc1ccc(N=CC=Nc2ccc(OCCCCCCCCCC)cc2)cc1,2.2
O=C1NN(c2cccc(Cl)c2)C(=O)/C1=C/c1ccc2c(c1)OCO2,1.3
CS(=O)(=O)C(C(=O)c1ccccc1)C(=O)c1ccccc1,-4.8
O=C(O)c1ccc(C2Nc3ccccc3-c3nnc(SCc4ccc(Cl)cc4)nc3O2)cc1 (stereo not given),25.7*
Nc1ncc2c3c1c(=O)c1ccccc1n3CCC2,50.0*
O=c1[nH]c(-c2cccc(Cl)c2Cl)nc2sc3c(c12)CCCCCC3,-11.6
Cc1c(N=NC2C(=O)N(c3ccccc3)N=C2N)c(=O)n(-c2ccccc2)n1C (stereo not given),-5.4
COc1ccc(-n2c(-c3ccccc3)nnc2-c2ccc(Cl)cc2)cc1,0.2
O=C(Oc1ccc(N2C(=O)CCC2=O)cc1)c1ccccc1,2.3
CCCCC(=O)Nc1ccccc1O,4.4
SMILES,RBX1-CUL1 inh
COc1ccc(-c2cc(-c3ccccc3)nc(N/N=C/c3ccc(O)c(C)c3O)n2)cc1OC,-1.2
CC(C)OC(=O)c1ccc(-c2ccc(/C=C3/C(=O)NN(c4ccccc4)C3=O)o2)cc1,3.0
CCCCNCc1ccc2c(c1)OCCO2,3.2
Cc1ccccc1/C=C/C(=O)C1C=C(Br)C=CC(=O)C1=O (stereo not given),-1.5
CCn1cncc1CN1CCC(C2CCN(CC(C)C)CC2)C1 (stereo not given),-0.7
COC1=CCCSC1=Nc1ccccc1,29.9*
CC1=Nc2nc(CCCO)nn2C(c2ccncc2)C1C(=O)Nc1ccccc1C (stereo not given),-8.8
CN(CCc1ccccc1)C(=O)c1nc2sccn2c1CN1CCN(CC2CC2)CC1,-5.9
O=C1NC(=Nc2cccc(Cl)c2)S/C1=C\c1cc2c(cc1Cl)OCO2,14.1
CC1CNc2c(N)cc(Cl)cc2CN1 (stereo not given),-4.7
CC(=O)Sc1ccc(N2C(=O)CCC2=O)cc1,36.7*
Cc1c(Sc2c(C)n(C)n(-c3ccccc3)c2=O)c(=O)n(-c2ccccc2)n1C,2.2
COc1cc(NC(=O)N2CCN(c3ccccn3)CC2)cc(OC)c1OC,2.5
CC(C)(C)CC(=O)Nc1nnc(C(C)(C)C)s1,8.3
CCCCC(=O)Nc1ccccc1NC(=O)C(C)C,-2.5
CCC1C(N2CCC(C(=O)Nc3ccccc3C(=O)OC)CC2)NS(=O)(=O)C1c1ccc(C)cc1 (stereo not given),7.5
CCOc1cc(/C=C2\C(=O)NN(c3ccccc3)C2=O)cc(Cl)c1OCc1ccc(Cl)cc1,7.4
Cc1ccc(N2NC(=O)/C(=C/c3ccc4c(c3)n(C)c(=O)n4C)C2=O)cc1Cl,7.8
CN(C)c1ncc2c(n1)CCCC2NC(=O)C1CC1 (stereo not given),-3.0
CSCc1noc(Cn2ncc(N3CCCC3)cc2=O)n1,8.1
CCOC(=O)c1c(-c2ccc(F)cc2)csc1NC(=O)C(OC(C)=O)c1ccccc1 (stereo not given),7.4
CC(=O)Oc1c(Cl)c(=O)n(C)c2ccccc12,60.0*
O=C1NN(c2cccc(Br)c2)C(=O)/C1=C\c1ccc(-c2ccc(C(=O)O)cc2)o1,60.2*
